Experimental data: PubChem BioAssay (NCATS)

Each compound was assayed against Cytochrome P450 3A4 (Homo sapiens) (UniProt P08684) (assay: qHTS Assay for Activators of Cytochrome P450 3A4 (AID 885; note: nearly all actives have a fitted effect of over 65% in size)). Conditions: recombinant CYP3A4, Luciferin-PPXE luminescence, 60 min; series mostly up to 57.1 µM; activity change, positive = activation: at the top concentration; active = well fitted activation curve with a large enough effect; inconclusive = small, poorly fitted or top-dose-only effect; inactive = no such curve, though single readings can be large or run the other way.
Method in brief: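 Quantitative HTS format: compounds preincubated with 20nM human CYP3A4 and Luciferin-PPXE substrate at KM, reaction started by NADPH regeneration, stopped after 60 min, luciferase luminescence read 20 min later.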

Cytochrome P450 3A4 (Homo sapiens), sequence (P08684 whole entry, looked up): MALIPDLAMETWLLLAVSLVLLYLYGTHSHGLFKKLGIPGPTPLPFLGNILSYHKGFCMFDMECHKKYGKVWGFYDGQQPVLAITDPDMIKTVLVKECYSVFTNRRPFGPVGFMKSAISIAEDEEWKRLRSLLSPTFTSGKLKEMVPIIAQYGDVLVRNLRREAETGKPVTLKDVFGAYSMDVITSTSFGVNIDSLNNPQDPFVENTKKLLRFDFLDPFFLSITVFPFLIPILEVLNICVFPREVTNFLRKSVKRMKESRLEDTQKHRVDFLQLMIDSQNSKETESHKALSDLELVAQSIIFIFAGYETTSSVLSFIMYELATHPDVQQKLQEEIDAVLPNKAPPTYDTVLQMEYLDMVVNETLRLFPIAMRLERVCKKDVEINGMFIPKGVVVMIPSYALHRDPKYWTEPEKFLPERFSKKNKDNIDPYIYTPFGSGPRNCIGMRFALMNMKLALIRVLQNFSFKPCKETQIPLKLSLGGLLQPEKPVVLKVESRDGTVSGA

Activity change, positive = activation, inactive:
COC(=O)c1ccc(C(/C=C/[C@@H](C)C(=O)NCc2ccc(OC)c(O)c2)NC(=O)OCc2ccccc2)cc1 (some centres undefined) -88.2%
COC(=O)c1ccc(C(NC(=O)OCc2ccccc2)/C(F)=C/[C@@H](C)C(=O)Nc2ccc(OC)cc2)cc1 (some centres undefined) -95.2%
COC(=O)[C@H](Cc1ccccc1)NC(=O)[C@H]1C[C@@H]1[C@H](NC(=O)OCc1ccccc1)c1ccccc1 -86.5%
COC(=O)[C@H](Cc1ccccc1)NC(=O)[C@]1(C)C[C@H]1[C@H](NC(=O)OCc1ccccc1)c1ccccc1 -85.4%
COC(=O)c1ccc(C(NC(=O)OCc2ccccc2)/C(F)=C/[C@@H](C)C(=O)NCc2nc3ccccc3s2)cc1 (some centres undefined) -99.7%
COCCNC(=O)[C@@]1(C)C=C[C@@H](Cc2ccccc2)N1C(=O)c1ccccc1 -60.3%
CCCCCCN(C(=O)CCCCCN1C(=O)NC(c2cccc([N+](=O)[O-])c2)C(C(=O)OCc2ccccc2)=C1C)C(C(=O)NCCCC)c1ccc(OCC(=O)OC)c(C(=O)OC)c1 (centres undefined) -96.9%
COC(=O)c1ccc(C(NC(=O)OCc2ccccc2)/C(F)=C/[C@@H](C)C(=O)NCc2cccnc2)cc1 (some centres undefined) -122%
COC(=O)c1ccc(C(/C=C/[C@@H](C)C(=O)NCc2cc(C)n(C)n2)NC(=O)OCc2ccccc2)cc1 (some centres undefined) -61.6%
COC(=O)c1ccc(C(NC(=O)OCc2ccccc2)/C(C)=C/[C@@H](C)C(=O)NCc2nn(-c3ccccc3)nc2C)cc1 (some centres undefined) -116%
COC(=O)[C@@H]1CCCN1C(=O)[C@H]1C[C@@H]1[C@H](NC(=O)OCc1ccccc1)c1ccccc1 -85.1%
COC(=O)N1[C@H](Cc2ccccc2)C=C[C@]1(C)C(=O)NCc1ccccn1 -68.5%
COC(=O)[C@@H]1C[C@H]1[C@@H](NC(=O)c1ccc(Br)cc1)c1ccccc1 -77.5%
CC(C)NC(=O)[C@@H]1C[C@H]1[C@@H](NC(=O)OCc1ccccc1)c1ccccc1 -86.5%
COC(=O)c1ccc(C(NC(=O)OCc2ccccc2)/C(=C/[C@@H](C)C(=O)NCCc2c[nH]c3ccccc23)c2cccnc2)cc1 (some centres undefined) -99%
CC1(C(=O)NCc2cc(F)cc(C(F)(F)F)c2)C=CC2(CCCCC2)N1C(=O)c1ccccc1 (centres undefined) -102%
COC(=O)[C@@]1(C)C=C[C@@H](Cc2ccccc2)N1C -79.4%
CC(C)NC(=O)[C@@H]1C[C@@]1(C)[C@@H](NC(=O)OCc1ccccc1)c1ccccc1 -82.4%
CC(C)CC1(C(=O)NCC2CC2)C=CCN1C(=O)c1ccccc1 (centres undefined) -86.1%
COC(=O)c1ccc(C(NC(=O)OCc2ccccc2)/C(=C/[C@@H](C)C(=O)Nc2ccccc2)c2cccnc2)cc1 (some centres undefined) -95%
COC(=O)c1ccc(C(NC(=O)OCc2ccccc2)/C(=C/[C@@H](C)C(=O)Nc2ccc(OC)cc2)c2cccnc2)cc1 (some centres undefined) -87.1%
CCCCNC(=O)C(c1ccc(OCC(=O)OC)c(C(=O)OC)c1)N(Cc1ccccc1)C(=O)CCCCCN1C(=O)NC(c2ccc(-c3ccccc3)cc2)C(C(=O)OCc2ccccc2)=C1C (centres undefined) -71.8%
COC(=O)c1ccc(C(NC(=O)OCc2ccccc2)/C(=C/[C@@H](C)C(=O)NCc2ccc(OC)c(OC)c2)c2cccnc2)cc1 (some centres undefined) -92.1%
CNC(=O)[C@@H]1C[C@H]1[C@@H](NC(=O)OCc1ccccc1)c1ccccc1 -90.4%
COC(=O)c1ccc(C(NC(=O)OCc2ccccc2)/C(=C/[C@@H](C)C(=O)NCc2nc3ccccc3s2)c2cccnc2)cc1 (some centres undefined) -63.1%
COCCNC(=O)C1(C)C=CC2(CCCCC2)N1C(=O)c1ccccc1 (centres undefined) -90.6%
CC(=O)N1CC=CC1(CC(C)C)C(=O)NCCc1c[nH]c2ccccc12 (centres undefined) -89.4%
CCC[C@@H]1C[C@@]1(CCC)[C@@H](NC(=O)Oc1ccccc1)c1ccc(C(=O)OC)cc1 -101%
COC(=O)c1ccc(C(NC(=O)OCc2ccccc2)/C(=C/[C@@H](C)C(=O)NCCF)c2cccnc2)cc1 (some centres undefined) -75.9%
CC(=O)N1CC=CC1(CC(C)C)C(=O)NCc1cc(F)cc(C(F)(F)F)c1 (centres undefined) -84.6%
COC(=O)[C@H](Cc1ccccc1)NC(=O)[C@@]1(C)C[C@@H]1[C@@H](NC(=O)OCc1ccccc1)c1ccccc1 -89.5%
CC(=O)N1[C@H](Cc2ccccc2)C=C[C@]1(C)C(=O)NCc1cc(F)cc(C(F)(F)F)c1 -63.2%
CC(=O)N1[C@H](Cc2ccccc2)C=C[C@]1(C)C(=O)NCCN1CCOCC1 -60.4%
COC(=O)c1ccc(C(NC(=O)OCc2ccccc2)/C(=C/[C@@H](C)C(=O)NCc2cc(F)cc(F)c2)c2cccnc2)cc1 (some centres undefined) -99.3%
